Measured values from PubChem BioAssay AID1159580 (chemical genetic matrix, 2015).
“And” between values parts separate entries of the source, which are not always exact repeats. Equal values may be shown once. Screen size: about 5,500 compounds; about 2,000 (36%) were called active. Not shown: some 18% with an inconclusive outcome. Cut-off read from the data, not from the text of the source: active = normalized growth mostly below about 0.91 (no sharp cut-off); inconclusive = no clear call, values can overlap the other calls; inactive = mostly above about 0.92. Some of the results follow.

Assay: chemical genetic growth profiling, strain panel (AID 1159580);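 note: tested at 20 µM; growth read once vehicle control cultures reached saturation at 30 °C; 1 = growth at the plate median or of vehicle wells; lower values mean less growth of the strain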
Conditions: S. cerevisiae deletion strains, growth OD

Measured: normalized growth

CC(C)(O)[C@@H]1[C@H]2OC(=O)[C@@H]1[C@]1(O)C[C@H]3O[C@]34C(=O)O[C@H]2[C@]14C
inactive: locus YAL013W, strain DEP1, hits give low values 1 | locus YAL021C, strain ccr4, hits give low values 1.01 | locus YAL026C, strain drs2, hits give low values 1.01 | locus YAL030W, strain snc1, hits give low values 1 | locus YBL061C, strain skt5, hits give low values 1 | locus YBR009C, strain hhf1, hits give low values 0.998 | locus YBR021W, strain FUR4, hits give low values 1 | locus YBR023C, strain chs3, hits give low values 1.01 | locus YBR171W, strain sec66, hits give low values 0.99 | locus YBR229C, strain ROT2, hits give low values 1 | locus YBR231C, strain swc5, hits give low values 0.991 | locus YBR279W, strain paf1, hits give low values 1.01 | locus YCL011C, strain gbp2, hits give low values 1.01 | locus YCL016C, strain dcc1, hits give low values 1.01 | locus YCL029C, strain bik1, hits give low values 1.01 | locus YCL061C, strain MRC1, hits give low values 1 | locus YCL069W, strain vba3, hits give low values 1.01 | locus YCR088W, strain abp1, hits give low values 1 | locus YDL005C, strain med2, hits give low values 0.988 | locus YDL035C, strain GPR1, hits give low values 1 | locus YDL040C, strain nat1, hits give low values 1 | locus YDL074C, strain BRE1, hits give low values 1.02 | locus YDL101C, strain DUN1, hits give low values 1.01 | locus YDL134C, strain PPH21, hits give low values 1 | locus YDL185W, strain tfp1, hits give low values 1.01 | locus YDL192W, strain arf1, hits give low values 1.02 | locus YDR001C, strain nth1, hits give low values 1.01 | locus YDR069C, strain doa4, hits give low values 1.01 | locus YDR101C, strain arx1, hits give low values 1 | locus YDR137W, strain rgp1, hits give low values 1 | locus YDR150W, strain NUM1, hits give low values 1 | locus YDR159W, strain sac3, hits give low values 0.993 | locus YDR162C, strain NBP2, hits give low values 1.01 | locus YDR195W, strain ref2 0.988 | locus YDR297W, strain sur2, hits give low values 0.993 | locus YDR318W, strain mcm21, hits give low values 1.01 | locus YDR334W, strain swr1, hits give low values 1.02 | locus YDR335W, strain msn5, hits give low values 1 | locus YDR388W, hits give low values 1.02 | locus YDR392W, strain spt3, hits give low values 0.939 | locus YDR502C, strain sam2, hits give low values 1.03 | locus YEL003W, strain gim4, hits give low values 1 | locus YEL037C, strain rad23, hits give low values 1.02 | locus YEL061C, strain CIN8 (second series), hits give low values 1.01 | locus YEL061C, strain CIN8, hits give low values 1 | locus YER015W, strain faa2, hits give low values 1.01 | locus YER016W, strain bim1, hits give low values 0.997 | locus YER110C, hits give low values 1.02 | locus YER111C, strain swi4, hits give low values 1 | locus YER155C, strain BEM2 (second series), hits give low values 1.01 | locus YER155C, strain BEM2, hits give low values 1 | locus YER167W, strain BCK2, hits give low values 1 | locus YFR010W, strain ubp6, hits give low values 1.01 | locus YGL078C, strain dbp3, hits give low values 1.01 | locus YGL086W, strain mad1, hits give low values 1.02 | locus YGL167C, strain pmr1, hits give low values 1 | locus YGL173C, strain kem1, hits give low values 1 | locus YGL227W, strain vid30, hits give low values 0.993 | locus YGL240W, strain doc1, hits give low values 1 | locus YGL248W, strain PDE1, hits give low values 1.01 | locus YGL253W, strain hxk2, hits give low values 1.01 | locus YGR078C, strain PAC10, hits give low values 1 | locus YGR135W, strain pre9, hits give low values 1 | locus YGR252W, strain gcn5, hits give low values 0.994 | locus YHR013C, strain ard1, hits give low values 0.988 | locus YHR027C, strain rpn1, hits give low values 1.01 | locus YHR030C, strain SLT2, hits give low values 1.01 and 1.03 | locus YHR079C, strain IRE1 (second series), hits give low values 1.01 | locus YHR079C, strain IRE1, hits give low values 1.03 | locus YHR094C, strain hxt1, hits give low values 1.01 | locus YHR129C, strain ARP1, hits give low values 1 | locus YHR142W, strain chs7, hits give low values 1.01 | locus YHR200W, strain rpn10, hits give low values 1.03 | locus YIL066C, strain RNR3, hits give low values 1.01 | locus YIL073C, strain SPO22, hits give low values 1.06 | locus YIL125W, strain kgd1, hits give low values 1.01 | locus YIR030C, strain dcg1, hits give low values 1.02 | locus YJL092W, strain hpr5, hits give low values 1 | locus YJL095W, strain BCK1 (second series), hits give low values 1 | locus YJL095W, strain BCK1, hits give low values 0.997 and 1.04 | locus YJL115W, strain asf1, hits give low values 1.01 | locus YJL129C, strain trk1, hits give low values 1 | locus YJL134W, strain LCB3, hits give low values 1.01 | locus YJL154C, strain vps35, hits give low values 1.01 | locus YJL164C, strain tpk1, hits give low values 0.999 | locus YJL166W, strain qcr8, hits give low values 1 | locus YJL168C, strain set2, hits give low values 1.01 | locus YJL187C, strain SWE1 (second series), hits give low values 1.01 | locus YJL187C, strain SWE1, hits give low values 1.01 | locus YJR043C, strain POL32, hits give low values 1.01 | locus YJR066W, strain TOR1, hits give low values 0.965 | locus YJR075W, strain HOC1, hits give low values 1.01 | locus YKL009W, strain mrt4, hits give low values 1.02 | locus YKL068W, hits give low values 1 | locus YKL085W, strain MDH1 (second series), hits give low values 1 | locus YKL085W, strain MDH1, hits give low values 1 | locus YKL160W, strain elf1, hits give low values 0.998 | locus YKL190W, strain CNB1, hits give low values 1.01 | locus YKR001C, strain vps1, hits give low values 1.05 | locus YKR026C, strain gcn3, hits give low values 1.01 | locus YKR091W, strain srl3, hits give low values 1 | locus YLL001W, strain dnm1, hits give low values 0.996 | locus YLL026W, hits give low values 0.999 | locus YLL041C, strain sdh2, hits give low values 1.01 | locus YLR027C, strain aat2, hits give low values 1.03 | locus YLR039C, strain RIC1, hits give low values 0.995 | locus YLR058C, strain SHM2, hits give low values 1 | locus YLR102C, strain apc9, hits give low values 1.01 | locus YLR113W, strain HOG1, hits give low values 0.982 | locus YLR221C, strain rsa3, hits give low values 0.999 | locus YLR258W, strain gsy2, hits give low values 0.997 | locus YLR262C, strain YPT6 (second series), hits give low values 0.991 | locus YLR262C, strain YPT6, hits give low values 1.02 | locus YLR268W, strain sec22, hits give low values 1.02 | locus YLR320W, strain mms22, hits give low values 1 | locus YLR330W, strain CHS5, hits give low values 1.01 | locus YLR342W, strain FKS1 (second series), hits give low values 1.02 | locus YLR342W, strain FKS1, hits give low values 1.01 | locus YLR357W, strain rsc2, hits give low values 1.02 | locus YLR370C, strain arc18, hits give low values 1 | locus YLR371W, strain rom2, hits give low values 1.02 | locus YLR384C, strain iki3, hits give low values 0.994 | locus YLR418C, strain cdc73, hits give low values 0.997 | locus YML016C, strain PPZ1, hits give low values 1.01 | locus YML032C, strain rad52, hits give low values 1.02 | locus YML120C, strain ndi1, hits give low values 1.01 | locus YML124C, strain tub3, hits give low values 1 | locus YMR058W, strain fet3, hits give low values 1.01 | locus YMR078C, strain ctf18, hits give low values 1.01 | locus YMR125W, strain sto1, hits give low values 1.01 | locus YMR129W, hits give low values 1 | locus YMR205C, strain PFK2, hits give low values 0.988 | locus YMR223W, strain ubp8, hits give low values 1.01 | locus YMR231W, strain pep5, hits give low values 1 | locus YMR263W, strain SAP30, hits give low values 1.01 | locus YMR307W, strain GAS1, hits give low values 1.03 | locus YNL067W, strain RPL9B, hits give low values 1 | locus YNL071W, strain lat1, hits give low values 1.01 | locus YNL128W, strain TEP1, hits give low values 1.03 | locus YNL153C, strain GIM3, hits give low values 1 | locus YNL183C, strain NPR1, hits give low values 0.987 | locus YNL209W, strain ssb2, hits give low values 1.01 | locus YNL233W, strain BNI4, hits give low values 0.996 | locus YNL248C, strain rpa49, hits give low values 0.958 | locus YNL250W, strain rad50, hits give low values 1 | locus YNL271C, strain bni1, hits give low values 1.01 | locus YNL298W, strain CLA4, hits give low values 1.02 | locus YNL307C, strain MCK1, hits give low values 1.03 | locus YNL322C, strain KRE1 (second series), hits give low values 0.998 | locus YNL322C, strain KRE1, hits give low values 1 | locus YNR049C, strain mso1, hits give low values 1.01 | locus YNR052C, strain pop2, hits give low values 1.01 | locus YOL006C, strain TOP1, hits give low values 1.02 | locus YOL012C, strain htz1 1.37 | locus YOL147C, strain pex11, hits give low values 1.01 | locus YOR001W, strain rrp6, hits give low values 1.02 | locus YOR061W, strain CKA2, hits give low values 1.02 | locus YOR069W, strain VPS5, hits give low values 1.01 | locus YOR070C, strain gyp1, hits give low values 1.02 | locus YOR080W, strain dia2, hits give low values 0.992 | locus YOR083W, strain WHI5, hits give low values 0.988 | locus YOR106W, strain vam3, hits give low values 1.01 | locus YOR136W, strain idh2, hits give low values 1.01 | locus YOR144C, strain elg1, hits give low values 1.02 | locus YOR184W, strain ser1, hits give low values 1.02 | locus YOR231W, strain MKK1, hits give low values 1.02 | locus YOR265W, strain rbl2, hits give low values 1.01 | locus YOR270C, strain vph1, hits give low values 1.02 | locus YOR290C, strain snf2, hits give low values 0.982 | locus YOR316C, strain cot1, hits give low values 1.01 | locus YPL051W, strain arl3, hits give low values 1.04 | locus YPL055C, strain LGE1, hits give low values 1.01 | locus YPL078C, strain atp4, hits give low values 1.01 | locus YPL106C, strain sse1, hits give low values 0.987 | locus YPL240C, strain hsp82, hits give low values 0.997 | locus YPL241C, strain CIN2, hits give low values 1.01 | locus YPL256C, strain CLN2, hits give low values 1.02 | locus YPR119W, strain clb2, hits give low values 1.01 | locus YPR141C, strain kar3, hits give low values 1 | locus YPR163C, strain tif3, hits give low values 1.03 | locus YPR167C, strain met16, hits give low values 1.01 | strain wtn01, hits give low values 1.03
